# Assay results from PubChem BioAssay.
# Target: Calmodulin-1 (Homo sapiens) (UniProt P0DP23)
# Assay: CALM1 binders on microarrays, EGTA buffer, profiling panel, biochemical, small-molecule microarray, Cy5-labelled CALM1 (AID 1111);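 note: labelled calmodulin applied in Tris saline Tween buffer holding calcium plus EGTA and DTT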
# Settings: Cy5-CALM1 binding fluorescence, higher = more signal
row,Structure (SMILES),composite z-score
1,COc1ccc([Si](C)(C)[C@@H]2[C@@H](CCO)O[C@]3(C(=O)N(Cc4ccccc4)c4ccc(N5C(=O)c6cccc7cccc5c67)cc43)[C@H]2C)cc1,0.991
2,O=C(Cc1ccccc1)[C@H]1C2C=CCCC(c3ccccc3)=C2CN1Cc1ccccc1 (stereo partly drawn),-0.185
3,COc1ccccc1CN1C(=O)c2ccccc2[C@](Cc2ccccc2I)(C(=O)O)[C@@H]1c1ccc(CO)cc1,1.36
4,Cc1cc(C)c(C(O)C2C=CC3C(=O)N(c4ccccc4)C(=O)C3N2Nc2ccccc2F)c(C)c1 (stereo not drawn),0.139
5,CN(C)c1ccc(C(O)C2C=CC3C(=O)NC(=O)C3N2Nc2ccccn2)cc1 (stereo not drawn),-0.365
6,C[N+](C)(C)CCCC[C@@H]1NC(=O)[C@@H]2C[C@H](C(=O)NCCCCCCN)[C@H](c3cccc(OCCO)c3)N2C1=O,2.6
7,CCN(CC)c1ccc(N2CC=CC34O[C@@H]5/C=C\CCCOC(=O)C5[C@H]3C(=O)N(C(C)CO)[C@@H]4C2=O)cc1 (stereo partly drawn),-0.479
8,CCCCC=C[C@@H](NC(=O)OCc1ccccc1Cl)c1ccccc1,1.35
9,CCCN1C(=O)[C@]2(Cc3ccccc31)N=C(c1ccc(OCCCO)cc1)O[C@@H]2c1ccccc1,1.98
10,C=CCNC(=O)[C@H]1[C@@H]2C(=O)O[C@@H](c3ccccc3)[C@@H](c3ccccc3)N2[C@@H](c2ccccc2OCCO)[C@]12C(=O)N(C(=O)OCCOC)c1ccc(C#CC3(O)CCCCCC3)cc12,1.09
11,CN1C(=O)C2C=CC(C(O)c3cccn3C)N(Nc3ccc([N+](=O)[O-])cc3[N+](=O)[O-])C2C1=O (stereo not drawn),1.08
12,CCCCC(CC)C(O)C1C=CC2C(=O)N(c3ccccc3)C(=O)C2N1Nc1ccccc1F (stereo not drawn),0.0117
13,COCCOC(=O)N1C(=O)[C@@]2(c3ccccc31)[C@H](C(=O)NC[C@H](O)c1ccccc1)[C@H]1C(=O)O[C@H](c3ccccc3)[C@H](c3ccccc3)N1[C@@H]2c1ccc(O)cc1,0.573

# Target: Calmodulin-1 (Homo sapiens) (UniProt P0DP23)
# Assay: calcium-bound CALM1 binders on microarrays, profiling panel, artefact control for SMM control-protein annotation, biochemical, small-molecule microarray, Cy5-labelled CALM1, plus calcium (AID 1112);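 note: score merges spot fluorescence with signal to noise from triplicate slides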
# Settings: Cy5-CALM1 binding fluorescence, higher = more signal
row,Structure (SMILES),composite z-score
1,CCCNC(=O)[C@@H]1c2ccccc2C(=O)N(Cc2ccc(OC(F)(F)F)cc2)[C@H]1c1ccc(CO)cc1,0.237
2,O=C1OCCC=C[C@H]2OC34C=CCN(Cn5nnc6ccccc65)C(=O)[C@H]3N(CCCO)C(=O)[C@@H]4C12 (stereo partly drawn),-0.0354
3,CCOC(=O)C[C@H]1[C@H](OC(=O)c2ccc(-c3ccccc3)cc2)[C@@H](NC(=O)CC(C)C)c2cc(OCCCO)ccc2N1C(=O)c1ccc2ccccc2n1,-0.631
4,COCCOC(=O)N1C(=O)[C@@]2(c3cc(C#CC4=CCCCC4)ccc31)[C@H](c1ccccc1OCCO)N1[C@H](c3ccccc3)[C@H](c3ccccc3)OC(=O)[C@H]1[C@@H]2C(=O)NC[C@H](O)c1ccccc1,0.213
5,COCCCNC(=O)[C@@]1(Sc2ccc(C)cc2)CC(=O)N(C2Cc3ccccc3C2)[C@@H]1c1ccc(CO)cc1,-0.0232
6,COc1cc2c(cc1O)C(c1ccc(CN3CCCC3)cc1)N(Cc1cc3c(cc1Br)OCO3)CC2 (stereo not drawn),0.91
7,CC(C)(C)OC(=O)CC[C@@]1(C(=O)NCC(O)CO)N=C(c2ccc(OCCCO)cc2)O[C@@H]1c1ccccc1CN=[N+]=[N-] (stereo partly drawn),0.311
8,Cc1ccc(S[C@]2(C(=O)NCCN3CCOCC3)CC(=O)N(Cc3ccccc3Cl)[C@@H]2c2ccc(CO)cc2I)cc1,0.154
9,CC1CC/C=C\[C@H]2OC34C=CCN(C(C)(C)C)C(=O)[C@H]3N(CCCCCO)C(=O)[C@@H]4C2C(=O)O1 (stereo partly drawn),-0.517
10,COc1ccc(CCNC(=O)[C@@]2(c3ccc([N+](=O)[O-])cc3)CC(=O)N(C3CCCCC3)[C@@H]2c2ccc(CO)cc2)cc1,0.323
11,COCCOC(=O)N1C(=O)[C@@]2(c3cc(C#CCNC(N)=O)ccc31)[C@H](C(N)=O)[C@H]1C(=O)O[C@H](c3ccccc3)[C@H](c3ccccc3)N1[C@@H]2c1ccccc1OCCO,-0.304
12,COC(=O)[C@@H]1N=C(c2ccc(OCCCO)cc2)O[C@@H]1C,-1.2
13,O=C(c1ccccc1)N1C(=O)[C@]2(Cc3ccccc31)N=C(c1ccc(OCCCO)cc1)O[C@@H]2c1ccccc1,-0.165
14,O=C(NCCN1CCOCC1)[C@@H]1c2ccccc2C(=O)N(C2Cc3ccccc3C2)[C@H]1c1ccc(CO)cc1,-0.301
15,CCCCC(CC)C(O)C1C=CC2C(=O)N(C)C(=O)C2N1Nc1ccccc1 (stereo not drawn),0.583
16,CC[C@@H]1C=C(C(=O)O)[C@H](c2ccc(C#N)cc2)N1S(=O)(=O)c1ccc(C)cc1,-0.0241
17,[N-]=[N+]=Nc1ccccc1C[C@@]1(C(N)=O)N=C(c2ccc(OCCCO)cc2)O[C@@H]1c1ccccc1N=[N+]=[N-],0.827
18,C=CC[C@@H](OC(=O)Nc1ccc(SC)cc1)c1ccc(O)c(F)c1,-0.776

row,Structure (SMILES),composite z-score
1,CS(=O)(=O)CCOC(=O)C1=CC(c2ccc(CO)cc2)=CC(C2CC2)N(Cc2sc3ccccc3c2Cl)C=C1C(=O)OCCS(C)(=O)=O (stereo not drawn),0.0677
2,CCOC(=O)C[C@H]1[C@H](OC(=O)c2ccccc2-c2ccccc2)[C@@H](NC(=O)c2ccc3ccccc3n2)c2cc(OCCCO)ccc2N1C(=O)Cc1ccc(OC)cc1,-0.224
3,CCOC(=O)C1=C[C@@H](C(C)(C)C)N(S(=O)(=O)c2ccc(C)cc2)[C@H]1c1cccc2ccccc12,0.423
4,Cc1ccc(S[C@]2(C(=O)O)CC(=O)N(C3CCCCC3)[C@@H]2c2ccc(CO)cc2I)cc1,0.63
5,COc1ccc([Si](C)(C)[C@@H]2[C@@H](CCO)O[C@]3(C(=O)N(Cc4ccccc4)c4ccc(N5C(=O)c6cccc7cccc5c67)cc43)[C@H]2C)cc1,0.836
6,O=C(Cc1ccccc1)[C@H]1C2C=CCCC(c3ccccc3)=C2CN1Cc1ccccc1 (stereo partly drawn),-0.354
7,COc1ccccc1CN1C(=O)c2ccccc2[C@](Cc2ccccc2I)(C(=O)O)[C@@H]1c1ccc(CO)cc1,0.477
8,Cc1cc(C)c(C(O)C2C=CC3C(=O)N(c4ccccc4)C(=O)C3N2Nc2ccccc2F)c(C)c1 (stereo not drawn),-0.0086
9,CN(C)c1ccc(C(O)C2C=CC3C(=O)NC(=O)C3N2Nc2ccccn2)cc1 (stereo not drawn),-0.733
10,C[N+](C)(C)CCCC[C@@H]1NC(=O)[C@@H]2C[C@H](C(=O)NCCCCCCN)[C@H](c3cccc(OCCO)c3)N2C1=O,1.48
11,CCN(CC)c1ccc(N2CC=CC34O[C@@H]5/C=C\CCCOC(=O)C5[C@H]3C(=O)N(C(C)CO)[C@@H]4C2=O)cc1 (stereo partly drawn),-0.619
12,CCCCC=C[C@@H](NC(=O)OCc1ccccc1Cl)c1ccccc1,1
13,CCCN1C(=O)[C@]2(Cc3ccccc31)N=C(c1ccc(OCCCO)cc1)O[C@@H]2c1ccccc1,-0.317
14,C=CCNC(=O)[C@H]1[C@@H]2C(=O)O[C@@H](c3ccccc3)[C@@H](c3ccccc3)N2[C@@H](c2ccccc2OCCO)[C@]12C(=O)N(C(=O)OCCOC)c1ccc(C#CC3(O)CCCCCC3)cc12,0.647
15,CN1C(=O)C2C=CC(C(O)c3cccn3C)N(Nc3ccc([N+](=O)[O-])cc3[N+](=O)[O-])C2C1=O (stereo not drawn),0.212
16,CCCCC(CC)C(O)C1C=CC2C(=O)N(c3ccccc3)C(=O)C2N1Nc1ccccc1F (stereo not drawn),-0.264
17,COCCOC(=O)N1C(=O)[C@@]2(c3ccccc31)[C@H](C(=O)NC[C@H](O)c1ccccc1)[C@H]1C(=O)O[C@H](c3ccccc3)[C@H](c3ccccc3)N1[C@@H]2c1ccc(O)cc1,-0.522
